From PubChem BioAssay AID1578 (Sanford-Burnham Center for Chemical Genomics, 2009)
Values joined by “and” are separate entries in the source; they are usually repeats but may differ in a detail not shown here. Equal values may be shown once. Hit rate of the full screen: of about 290,000 compounds, about 3,000 (1%) were called active. No stated cut-off is given here; in the data, active means inhibition mostly above about 36% (no sharp cut-off); inactive means mostly below about 34%. For the sample, actives were picked, then their nearest neighbours and some compounds at random.

assay: NOD1 signaling inhibitors, primary screen, cell-based, luminescence, uHTS (AID 1578); settings: NOD1-driven NF-kB luciferase reporter cells, at 4 µM, hits give high values;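 further: HEK-293T reporter cells stimulated with the NOD1 agonist gamma-tri-DAP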

inhibition, active:
CC(C)(C)c1ccc(/C=C2\SC(=O)N(CCNC(=O)c3cccc(S(=O)(=O)N4CCOCC4)c3)C2=O)cc1 74.4%
CCc1cc2c3c(c1)C1(C(=O)N3C(C)(C)C=C2C)C(C#N)=C(N)Oc2[nH]c(=O)[nH]c(=O)c21 (stereo unspecified) 54.6%
Cc1ccc(-n2nnc(-c3nccs3)n2)cc1 77.8%
O=C(/C(=N\Nc1ccccc1)Sc1nnnn1-c1ccccc1)c1ccccc1 93.1%
N#CC1=C(S)N(c2ccccc2)C(c2ccco2)NC1=O (stereo unspecified) 68.4%
CCCCC1S/C(=N/N=C/c2ccc(OC)cc2)N(Cc2ccc(OC)cc2)C1=O (stereo unspecified) 75.2%
CC1CCCN(c2ncnc3c2cnn3-c2ccc(Cl)cc2)C1 (stereo unspecified) 73.3%
CCOc1ccc(NC(=O)NC(C)CC)cc1 (stereo unspecified) 31.5%
Cc1ccc(F)cc1CNC(=O)c1cc(COc2ccc3ncccc3c2)on1 59.8%
COc1cc(SC)ccc1C(=O)Nc1ncc(C)s1 82.7%
COc1ccc(CCNC(=O)c2ccccc2NC(=O)C2=C(C)OCCS2)c(OC)c1 51.1%
O=C(/C=C/c1ccccc1)Nc1ncn[nH]1 59.8%
Cc1cc(C(=O)COC(=O)c2ccco2)c(C)n1Cc1ccco1 45.8%

inhibition, inactive:
O=C(O)CCCCCNCc1ccncc1 -8%
Cc1c(CNCc2cccs2)c(C(=O)O)c(C)n1Cc1ccccc1 8.7%
CCCn1c(SCC(=O)Nc2nonc2C)nnc1-c1ccoc1C -22.4%
COc1ccc(CCNC(=O)c2cc(C)oc2C)cc1 -16%
Cc1nc2ccccc2c2oc(C(=O)NCc3ccc4c(c3)OCO4)cc12 38.5%
CCOC(=O)c1c(C)oc2c1c(C=NCCC(=O)O)c(O)c1ccccc12 -16.5%
COc1ccc(/C=C/c2c([N+](=O)[O-])c(=O)n(C)c(=O)n2C)cc1 -2.9%
Nc1c(-c2ccccc2)c(CSc2nc3ccccc3[nH]2)nn1-c1ccc(Cl)cc1 70.5%
COc1ccc(-c2cn[nH]c2-c2ccc(OCc3ccc([N+](=O)[O-])cc3)cc2O)cc1OC 34.4%
CCN(CC)CCNC(CC(=O)Nc1ccc(Cl)cc1Cl)C(=O)O (stereo unspecified) -7%
CC(=O)N1c2ccccc2C(C)(C)C2CCC(C)CC21 (stereo unspecified) -5.9%
O=C(c1ccccc1)C1CCN(c2ncccc2[N+](=O)[O-])CC1 -8.7%
O=C(CN(C(=O)c1ccccc1Cl)N1C(=O)C2C3C=CC(C3)C2C1=O)c1cccs1 (stereo unspecified) -17%
CCS(=O)(=O)c1ccc(N=Nc2ccc(O)c3ncccc23)c(OC)c1 -30%
Cn1cnc([N+](=O)[O-])c1S(=O)(=O)c1ccc(Cl)cc1 -30.1%
C/C(CC(=O)NC(C)(C)C)=N\NC(=O)COc1ccc(C)cc1Br -14%
CS(=O)(=O)N(CC(=O)N/N=C/c1ccc(OCC(=O)N2CCOCC2)cc1)c1ccccc1Cl -22.8%
CCC/S(C)=N/S(=O)(=O)c1ccc(C)cc1 (stereo unspecified) -6.2%
Cc1c(C(=O)N2CCN(c3ccccn3)CC2)sc2ncnc(N3CCOCC3)c12 -12.5%
C=CCNC(=S)N1CCC(C(=O)c2ccc(F)cc2)CC1 -20.4%
Cc1ccc(S(=O)(=O)CC(=O)c2ccccc2)cc1 -10%
Cc1cc2cc(C)c(NCCNC(=O)c3ccccc3Cl)nc2cc1C -21.1%
O=C(O)c1ccc(S(=O)(=O)NCC2CCCCC2)cc1 -9.7%
CCCc1cc(-c2n[nH]c(=S)n2-c2cccc(C)c2)cs1 -9.6%
Cc1ccc2c(c1)sc1ncc(NC(=O)c3ccc(F)cc3)c(=O)n12 -34.8%
O=C(Nc1cc(-c2ccccc2)[nH]n1)c1ccc(Cl)cc1 4.7% and -2.2%
COc1ccc(NC(=O)Nc2cccc3ccccc23)c(OC)c1 19.9%
COc1cc(C(=O)NC2CC(C)(C)NC(C)(C)C2)cc(OC)c1OC -31.3%
COc1ccc(NC(=O)CS(=O)(=O)c2ccc(F)cc2)cc1 -5.8%
CCSc1nnc(NC(=O)c2ccc(Br)s2)s1 -37.5%
CCOc1ccc(C(=O)/C=C/c2ccc(OC)c(OC)c2)cc1 51.4%
Cc1cc(C)n2nc(C(=O)N3CCN(c4ccc([N+](=O)[O-])cc4)CC3)nc2n1 -21.8%
CC(C)CCn1c(O)c(N=NC(=O)c2ccco2)c2ccccc21 24.4%
O=C(O)CCCC(=O)Nc1ccc(Oc2ncnc3cc(Cl)ccc23)nc1 -10.7%
COc1ccc(CN2CCN(c3cccc(C)c3C)CC2)cc1OC 21.4%
COc1ccccc1/C=C/C(=O)c1ccccc1 -6.9%
CC(C)[C@@H]1COC(c2cccc(C3=N[C@H](C(C)C)CO3)n2)=N1 11.3%
NNc1nc(-c2ccccc2)cc(-c2ccccc2O)n1 3.5%
COc1ccc(Sc2nnc(Cc3ccccc3)c3ccccc23)cc1 46.4%
CCCCNC(=O)CCC(=O)Nc1ccc2nc(N3CCCCC3)cc(C)c2c1 -15.4%
O=C1CC(c2ccc(F)cc2)c2cc3c(cc2N1)CCC3 (stereo unspecified) 28.6%
Cc1cc(C)cc(NC(=O)c2ccc(CSc3nnnn3C)cc2)c1 -44.7%
COc1ccc(N(C(=O)Cn2nnc(-c3ccc(F)cc3)n2)C(C)C(=O)NC2CCCC2)cc1OC (stereo unspecified) 10.1%
O=C(CCNS(=O)(=O)c1c(Cl)cccc1Cl)OCC(=O)c1ccccc1 10.5%
O=C(NCc1ccco1)C(Cc1ccccc1)N1C(=O)C2C3C=CC(C3)C2C1=O (stereo unspecified) 1.7%
COC(=O)c1cc(C)ccc1OCc1ccc([N+](=O)[O-])cc1 -8.7%
CCCCCNC(=O)c1c[nH]c2ccc(S(=O)(=O)N3CCC4(CC3)OCCO4)cc2c1=O -39.2%
CC(Cl)C(=O)c1c[nH]c2ccccc12 (stereo unspecified) -10.4%
Cc1ccc(C(=O)OC/C(O)=C(\C#N)c2nc3ccccc3[nH]2)cc1S(=O)(=O)N1CCOCC1 20.1%
O=C(Nc1ccccc1)c1ccc(Nc2c([N+](=O)[O-])cc([N+](=O)[O-])c3ccccc23)cc1 -8.1%
O=C(COn1nnc2ccc(C(F)(F)F)cc21)Nc1c(Cl)cccc1Cl -17.9%
Cc1ccc(CN2C(=O)CSC2c2ccc(F)cc2)cc1 (stereo unspecified) -22.3%
Cc1oc(-c2cccc(F)c2)nc1CN1CCCCC1CCn1cccn1 (stereo unspecified) -32%
